Source: PubChem BioAssay AID687001 (Broad Institute, 2013)
Measured potencies and affinities stand elsewhere.

Molecular target: Protein S100-A4 (Homo sapiens) (UniProt P26447)
Assay: S100A4-myosin IIA binding inhibitor potency, dose response, biochemical, fluorescence polarization, cherry-picked hits (AID 687001);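 further: 0% = DMSO neutral control wells and -100% = TFP positive control wells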
Conditions: FP, S100A4/TAMRA-myosin IIA peptide binding; series mostly up to 11 µM; activity change, negative = inhibition: at the top concentration;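 active means signal-lowering compounds whose fitted half-maximal concentration is at or below twice the top tested dose in every run; inconclusive means runs disagree, flat 30 to 70% inhibition, or poor curve fit; inactive means the rest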

Sequence of Protein S100-A4 (Homo sapiens) (P26447 whole entry, looked up): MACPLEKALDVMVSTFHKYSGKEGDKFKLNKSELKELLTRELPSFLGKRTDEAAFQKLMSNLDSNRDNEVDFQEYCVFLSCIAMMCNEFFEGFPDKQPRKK

Activity change, negative = inhibition, inactive:
Cc1ccc(NC(=S)N(C)C)cc1C -3.01%
CO[C@H]1CN(C)C(=O)c2cc(NC(=O)Nc3ccc(C(F)(F)F)cc3)ccc2OC[C@H](C)NC[C@H]1C 2.47%
COc1ccccc1CCNC(=O)C(=O)NCCC1CCCCN1S(=O)(=O)c1ccccc1 (centres undefined) -0.528%
CNC[C@@H]1OCCCC[C@H](C)Oc2ccc(NS(C)(=O)=O)cc2C(=O)N([C@@H](C)CO)C[C@@H]1C 3.23%
CC(C)(C)c1cc[n+](-c2[nH]c(=O)sc2/C=N/N=C(\[O-])c2ccccc2)cc1 0.307%
C[C@@H]1CN([C@H](C)CO)S(=O)(=O)c2ccc(C3=CCCCC3)cc2O[C@@H]1CN(C)Cc1cncnc1 4.8%
O=C(Nc1ccc(F)cc1)N1CCCCN2[C@H](CO)[C@H](c3ccc(C#Cc4ccccn4)cc3)[C@H]2C1 25.4%
CC(C)NC(=O)c1ccc(COc2cc(Cl)ccc2Cl)o1 1.71%
O=C(CSc1ncnc2c1nnn2Cc1ccc(F)cc1)NCC1CCCO1 (centres undefined) -8.11%
Cc1cc(F)ccc1S(=O)(=O)N1CCCOC1CNC(=O)C(=O)NCc1ccc2c(c1)OCO2 (centres undefined) -1.74%
C[C@@H]1CN([C@@H](C)CO)C(=O)c2cc(C#CCc3ccccc3)cnc2O[C@@H]1CN(C)CC1CC1 5.32% [at 10 µM]
C[C@@H]1ON(C)[C@H]2C[C@H]3c4[nH]c5ccccc5c4CCN3C(=O)[C@@H]12 8.57%
O=C(c1ccncc1)N1C[C@@H]2[C@H](c3ccccc31)[C@@H](CO)N2C(=O)CN1CCOCC1 0.53%
COc1cccc(NC(=O)CC2Oc3ccccc3NC2=O)c1 (centres undefined) -1.91%
CCOc1ccc(NC(=O)CN(C)C(=O)c2cccc3ccccc23)cc1OCC -1.35%
COc1c(Br)cc([N+](=O)[O-])c(OC)c1C(=O)NC(=O)Nc1c(Cl)cccc1Cl -2.6%
N#Cc1cccc(-c2ccc3c(c2)[C@@H]2[C@@H](CCN2C(=O)c2ccncc2)[C@@H](CO)N3)c1 16.9%
O=C(/C=C(\Nc1ccc(Cl)c(C(F)(F)F)c1)c1ccccc1)c1ccccc1 2.8%
C[C@@H]1CCCCO[C@@H](CN(C)C(=O)Cc2ccccc2)[C@H](C)CN([C@@H](C)CO)C(=O)c2cc(NC(=O)Nc3ccc4c(c3)OCO4)ccc2O1 5.09%
CCC(=O)Nc1ccc2c(c1)OC[C@H](C)N(C(=O)CC1CC1)C[C@H](C)[C@H](OC)CN(C)C2=O 0.814%
Cc1ccccc1OCC(=O)Nc1ccc(S(=O)(=O)N2CCCC2)cc1 7.83%
CN(CC(=O)Nc1ccc(F)cc1)C(=O)CCc1nc2sc3c(c2c(=O)[nH]1)CCCC3 51.8%
Nc1c(C(=O)Nc2ccc3c(c2)OCCO3)nnn1Cc1ccc(F)cc1 -2.78%
O=C(C[C@H]1C[C@H]2c3cc(NC(=O)Cc4ccncc4)ccc3O[C@H]2[C@H](CO)O1)NCc1ccccn1 10.1%
Cn1cnc(S(=O)(=O)N[C@@H]2C=C[C@@H](CC(=O)NCC3CC3)O[C@H]2CO)c1 -1.65%
Nc1cnccc1C(=O)O -26.8%
CC1(C)CC2CC(C)(CN2/C=N/c2sc3c(c2C#N)CC(C)(C)NC3(C)C)C1 (centres undefined) -0.327%
CCCCCN(C(=O)CCC(=O)OCC(=O)Nc1cccc(SC)c1)c1c(N)n(CCCC)c(=O)[nH]c1=O -0.499%
CCOc1cc(CNCc2ccccc2)ccc1OCc1ccc(Cl)cc1 -1.22%
Cc1cnc(CN(C)C(=O)C2CCC(=O)N(CCc3ccccc3)C2)[nH]1 (centres undefined) -4.36%
COc1ccc2c(c1)C=CC1(O2)N(CCO)c2ccccc2C1(C)C (centres undefined) 112%
O=S(=O)(NC(=NCc1ccccc1)c1ccccc1)c1ccccc1 -3.1%
COc1ccc(NC(=O)Nc2cccc3c2O[C@H](CN(C)Cc2ccc4c(c2)OCO4)[C@@H](C)CN([C@@H](C)CO)C3=O)cc1 9.31%
O=C(c1ccc(N2C(=O)CCC2=O)cc1)N1CCCSC1=Nc1ccccc1 -2.95%
CN1C(=O)c2cc(NC(=O)Cc3cccs3)ccc2OC[C@H]2O[C@H](CC(=O)N[C@H]3CCN(Cc4ccccc4)C3)CC[C@@H]21 32.8%
O=C(NCc1cc([N+](=O)[O-])ccc1O)c1cccnc1Sc1ccccc1 0.274%
CC1=CC(C)(C)NC(=S)N1C(C)c1ccccc1 (centres undefined) -1.25%
CCC1CN(C(=O)N2CCC(C(=O)NCCc3ccc(OC)c(OC)c3)CC2)c2ccccc2O1 (centres undefined) -1.87%
COc1cccc(CN2CC(C(=O)NCC3CCOCC3)CCC2=O)c1 (centres undefined) -0.108%
